HepG2 tox = kills HepG2 cells in TGF-b inhibitor counter-screen. HepG2 CAGA-GFP viability, ATP luminescence, 18 h. Potency, µM (titrated, usually from 46.1 µM), usual class: cytotoxic. hit rate 0.76% among 410,000. AID 588856
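CellTiter-Glo luminescence gave cytotoxicity after 18 hours at 37 degrees C. The cells were HepG2 CAGA-GFP in 1% FBS DMEM, stimulated with 500 pg/mL TGF-beta after compound addition. %Activity was normalised to no-cell wells (complete cell-killing) and DMSO (no toxicity), and curves were fitted and classified.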
RORg inh = blocks mouse ROR gamma transcriptional activity. P51450. Drosophila S2 Gal4-RORgamma UAS-luciferase reporter, 20 h. Potency, µM (series often up to 53.6 µM), hits mostly inhibitors. hit rate 5.4% among 310,000; also: nearly all actives have a fitted effect of over 60% in size
Target sequence (P51450 whole entry, looked up, the tested form may be a part): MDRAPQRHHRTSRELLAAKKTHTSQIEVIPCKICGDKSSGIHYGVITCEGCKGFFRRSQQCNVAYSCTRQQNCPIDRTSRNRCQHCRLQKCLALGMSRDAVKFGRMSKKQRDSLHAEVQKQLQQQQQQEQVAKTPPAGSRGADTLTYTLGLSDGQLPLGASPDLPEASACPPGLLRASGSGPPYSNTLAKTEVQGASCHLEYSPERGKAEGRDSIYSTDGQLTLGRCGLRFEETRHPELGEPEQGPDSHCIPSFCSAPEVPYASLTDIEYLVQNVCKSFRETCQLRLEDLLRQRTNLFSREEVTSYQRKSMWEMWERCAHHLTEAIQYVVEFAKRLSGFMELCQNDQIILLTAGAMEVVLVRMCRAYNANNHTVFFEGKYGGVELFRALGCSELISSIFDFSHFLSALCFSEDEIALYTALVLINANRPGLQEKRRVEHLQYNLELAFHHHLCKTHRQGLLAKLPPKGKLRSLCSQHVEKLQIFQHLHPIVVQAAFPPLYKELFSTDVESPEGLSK
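In this cell-based reporter format, copper sulfate (700 uM final) drives Gal4–ROR gamma fusion expression from a metallothionein promoter in Drosophila Schneider cells; compounds preincubated 1 hr, reporter read after 20 hr at ambient temperature.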
TGFb SMAD3 inh = inhibitors of TGF-b signaling; HepG2 CAGA-GFP TGF-b/SMAD3 reporter, GFP fluorescence, 18 h; TGF-beta stimulated, 500 pg/mL final; Potency, µM (top dose mostly 46.1 µM), most hits filed as inhibitors; hit rate 1.2% among 410,000; AID 588855; also: nearly all actives have a fitted effect of over 65% in size
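GFP signal (ex488/em500-530) from TGF-beta-stimulated HEPG2 CAGA-GFP cells, 500 pg/mL final, 18 h at 37 degrees C in DMEM plus 1% FBS, normalized to unstimulated and DMSO-stimulated controls.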
ATXN viability = reduces viability in counter-screen for ATXN expression inhibitors; S2 cells (HEK-293 line with an ATXN2-luciferase reporter) viability, CellTiter-Fluor protease fluorescence, 24 h; Potency, µM (series often up to 56.7 µM), hits mostly cytotoxic; hit rate 0.49% among 400,000; AID 651635; also: nearly all actives have a fitted effect of over 40% in size
ATXN2 expr inh = ATXN2 expression inhibition | HEK-293 ATXN2-luciferase reporter, luminescence, 24 h | Potency, µM (titrated, usually from 57 µM), most hits filed as inhibitors | hit rate 0.72% among 360,000 | AID 1745845; also: nearly all actives have a fitted effect of over 55% in size
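ATXN2-luciferase reporter cells (luciferase flanked by upstream and downstream ATXN2 gene portions) were treated 24 h at 37 °C with compounds at up to 57 uM. SteadyGlo luminescence gave expression; GF-AFC fluorescence gave viability.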
Gal4-VP16 FLuc = inhibits Gal4-VP16 luciferase reporter, ROR gamma counter-screen; Potency, µM (doses to about 53.6 µM), most hits filed as inhibitors; Drosophila S2 Gal4-VP16 UAS-luciferase, luminescence, 20 h; hit rate 3.5% among 310,000;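 also: Gal4-VP16 expression switched on by copper sulfate through the metallothionein promoter; nearly all actives have a fitted effect of over 50% in size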
Numbers stand for hits; . = inactive; ? = inconclusive; / = not tested or not shown; [ ] = another dose, or the depositor's remark. Rows were chosen to be rich in hits. Some 6.3% of all compounds tested hit in one or more screens of this group. Calls follow the shape of the dose curve; as a rule, active = well fitted curve in the direction sought with a large enough effect; inconclusive = small, poorly fitted or top-dose-only effect, or another doubt; inactive = no such curve, though single readings can be large; an effect the other way counts as inactive or inconclusive.

SMILES	HepG2 tox	RORg inh	TGFb SMAD3 inh	ATXN viability	ATXN2 expr inh	Gal4-VP16 FLuc
CC(=O)Nc1ccc(C2=NNC(=Nc3cccc(S(=O)(=O)N(C)C)c3)SC2)cc1	.	.	10µM	?	/	?
O=C(NNC(=O)c1cc(-c2ccncc2)nc2ccccc12)c1cccc(Cl)c1	.	/	.	.	.	/
CCCc1ccc(Oc2cn[nH]c2-c2ccc(O)c(C)c2O)cc1	.	?	?	?	?	?
COc1ncccc1C(=O)N1CCOc2ccc(C(O)C(c3ccccc3)c3ccccc3)cc2C1 (centres undefined)	/	/	/	.	/	/
COc1cccc(Cn2nc3c4cc(F)ccc4n(Cc4ccc(F)cc4)cc-3c2=O)c1	.	.	.	.	.	.
C=CC[C@H](CC(=O)N(CCO)Cc1ccccc1)C(=O)N[C@H](COC(=O)[C@H](CC=C)CC(=O)OC(C)(C)C)Cc1c[nH]c2ccccc12	.	/	?	22µM	?	/
CCCCS/C(N)=N/N=C/c1cc(C)ccc1O	.	5.6µM	?	.	.	5µM
C=CCN(CC=C)C(=S)NC(=O)/C=C/c1ccc(C)cc1	.	6.3µM	.	.	.	?
CN(C)c1ccc(C=Nc2cncc3ccccc23)cc1	.	/	.	/	/	/
NS(=O)(=O)Nc1cccc2cccnc12	.	/	.	/	/	/
O=C(Cc1ccc(NC(=O)C2CCN(C(=O)C3CCCCC3)CC2)cc1)Nc1cccc(C(=O)N2CCCCC2)c1	.	/	.	.	.	/
CCc1cc(C(=O)c2ccc(OC)cc2)c(NC(=O)COCC(=O)O)s1	.	.	.	.	/	.
CCNC(=S)NNC(=O)c1cc(-c2cccc(OCC)c2)nc2ccccc12	.	13µM	.	.	.	?
c1ccc(CNc2nc(NCCOc3ccccc3)c3sccc3n2)cc1	11µM	/	?	/	28µM	/
CCn1cc(C(=O)N2CCN(c3cccc(Cl)c3)CC2)c(=O)c2cc(S(=O)(=O)N3CCC(C)CC3)ccc21	.	/	13µM	?	?	/
O=C(COc1ccc2ccccc2c1)Nc1nc2ccccc2[nH]1	.	?	.	.	.	?
Cc1nc2ncnn2c(C)c1CCC(=O)N1CCN(c2ccccc2)CC1	.	/	.	.	.	/
COc1ccc(NC(=S)NCCc2c[nH]c3ccc(OC)cc23)c(OC)c1	.	14µM	?	.	.	?
COc1cccc(C(=O)NC(=S)N2CCN(c3ccc(C(F)(F)F)cc3[N+](=O)[O-])CC2)c1	.	0.562µM	.	.	.	0.631µM
COC(=O)c1ccc(-n2c(C)cc(/C=N/Nc3nc(C)cc(=O)[nH]3)c2C)cc1	.	?	.	.	.	.
Cc1ccc(-c2cn3c(n2)CCCC3)cc1	.	8.9µM	.	.	.	?
COc1ccc(CCNC(=O)c2oc3ccc(OC)cc3c2C)cc1	.	11µM	.	.	.	.
Cc1ccc(Cc2c(-c3ccccc3)nc3c4ccccc4ccn23)cc1	/	/	/	.	.	/
COc1cc(NC(=S)Nc2cccnc2)cc(OC)c1OC	.	.	.	.	.	.
CC(=O)N1C2(C=CC1(C)C(=O)NCc1ccccn1)CCCCC2 (centres undefined)	/	11.2µM	/	/	/	?
SMILES	HepG2 tox	RORg inh	TGFb SMAD3 inh	ATXN viability	ATXN2 expr inh	Gal4-VP16 FLuc
CC(=O)c1cccc(NC(=S)NC(=O)c2ccccc2C)c1	.	.	.	.	.	.
Cc1ccc(N=C(NOCc2ccc(Cl)cc2Cl)c2nonc2N)c(C)c1	.	.	16µM	.	.	.
Cc1noc(C)c1C(=O)N1CCC[C@@]2(CCN(C(=O)Nc3ccccc3)C2)C1	/	.	/	/	/	.
COC(=O)[C@@H]1CC[C@H](C)[C@@H](c2ccc(C)cc2)N1C(=O)c1ccc(/C=N\O[C@@H](C)c2cc(-c3c(C)cc(C)cc3C)no2)cc1	/	.[10 µM]	/	/	/	.[10 µM]
CN1C(=O)/C(=C/c2ccccc2OCc2ccccc2F)NC1=S	.	1.6µM	.	.	.	.
COc1cccc(OC)c1C(=O)NC(=S)N1CCN(c2ccc(C(F)(F)F)cc2[N+](=O)[O-])CC1	.	7.08µM	.	?	.	22.4µM

High-throughput results (PubChem)
